# Measured values reported in the supplement of paper PMC12645437, “Orthogonal IMiD-Degron Pairs Induce Selective Protein Degradation in Cells” (ACS Chemical Biology, 2025).
# The full ranking holds about 8,300 sequences; the median of “log2 fold change of degron read counts, EGFP-low vs EGFP+ sorted cells (limma voom), compound-induced degradation” is about -1.1, and the highest 2% start at about 3.2. This is one part of a sample in which the highest values are shown more often than they occur.
# T1: CRBN, Q96SW2
# T1 chain: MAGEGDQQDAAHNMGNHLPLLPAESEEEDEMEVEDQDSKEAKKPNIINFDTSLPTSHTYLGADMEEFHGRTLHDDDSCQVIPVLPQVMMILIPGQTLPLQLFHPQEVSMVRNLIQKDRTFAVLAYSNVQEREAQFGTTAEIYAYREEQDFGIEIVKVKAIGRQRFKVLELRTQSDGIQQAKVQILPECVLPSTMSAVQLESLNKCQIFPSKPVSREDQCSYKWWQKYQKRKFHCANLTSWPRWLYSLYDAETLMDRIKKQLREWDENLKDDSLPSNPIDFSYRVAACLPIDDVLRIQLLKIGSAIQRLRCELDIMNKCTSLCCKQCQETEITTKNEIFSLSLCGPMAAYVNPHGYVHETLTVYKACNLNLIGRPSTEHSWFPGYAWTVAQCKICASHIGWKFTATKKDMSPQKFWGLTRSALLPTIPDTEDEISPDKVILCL
# Target: T1, CRBN, Q96SW2
# Test: log2 fold change of degron read counts, EGFP-low vs EGFP+ sorted cells (limma voom), compound-induced degradation; higher = more compound-induced degradation of the degron-EGFP fusion; degrons are variants of IKZF1/3 zinc finger 2; compound dose not given here
# Settings: Jurkat, 18 h
# [1] = compound: compound 19 (5-tert-butyl-thalidomide)
# [2] = compound: compound 22 (5-morpholino-thalidomide)
# [3] = compound: compound 33 (diphenyl IMiD analogue)
# 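Further: pooled lentiviral library of zinc finger degron-EGFP fusions in mCherry-positive Jurkat cells, FACS-sorted after compound exposure, with degron abundance counted by next-generation sequencing.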
Sequence,log2 fold change of degron read counts [1],log2 fold change of degron read counts [2],log2 fold change of degron read counts [3],log2 fold change of degron read counts (compound: thalidomide)
"FSCNVCGAYFTQKGNLLRHIKL [46F_47S_49N_50V_52G_53A_54Y_55F_67L_, Q9UKT9]",-0.837,-0.921,0.627,-0.674
"FACNQCGRGFTQKGNLLRHIKL [46F_47A_49N_50Q_52G_53R_54G_55F_67L_, Q9UKT9]",-2.53,-2.62,-2.49,-2.4
"FECNQCGATFTQKGNLLRHIKL [46F_47E_49N_50Q_52G_53A_54T_55F_67L_, Q9UKT9]",-2.51,-3.02,-2.92,-1.69
"FICDQCGARFTQKGNLLRHIKL [46F_47I_49D_50Q_52G_53A_54R_55F_67L_, Q9UKT9]",-2.79,-0.912,-0.818,-1.23
"FSCPICGAWFTQKGNLLRHIKL [46F_47S_49P_50I_52G_53A_54W_55F_67L_, Q9UKT9]",0.603,-0.272,0.788,-0.152
"FVCNQCGADFTQKGNLLRHIKL [46F_47V_49N_50Q_52G_53A_54D_55F_67L_, Q9UKT9]",-3.46,-3.35,-3.82,-2.79
"FRCEICGRRFTQKGNLLRHIKL [46F_47R_49E_50I_52G_53R_54R_55F_67L_, Q9UKT9]",-2.67,-2.2,-1.21,-0.634
"FSCDQCGAEFTQKGNLLRHIKL [46F_47S_49D_50Q_52G_53A_54E_55F_67L_, Q9UKT9]",-2.57,-3.41,-1.87,-2.94
"FCCPICGRCFTQKGNLLRHIKL [46F_47C_49P_50I_52G_53R_54C_55F_67L_, Q9UKT9]",-0.609,-0.825,0.868,0.188
"FVCEICGRPFTQKGNLLRHIKL [46F_47V_49E_50I_52G_53R_54P_55F_67L_, Q9UKT9]",-1.68,-0.932,-1.28,-0.0354
"LCCPICGFKCTQKGNLLRHIKL [46L_47C_49P_50I_52G_53F_54K_55C_67L_, Q9UKT9]",1.84,1.91,0.929,2.55
"FQCEICGAKFTQKGNLLRHIKL [46F_47Q_49E_50I_52G_53A_54K_55F_67L_, Q9UKT9]",0.93,2.95,0.278,3.46
"FLCEICGAKFTQKGNLLRHIKL [46F_47L_49E_50I_52G_53A_54K_55F_67L_, Q9UKT9]",0.834,-0.868,-0.0729,2.07
"FHCEICGAKFTQKGNLLRHIKL [46F_47H_49E_50I_52G_53A_54K_55F_67L_, Q9UKT9]",2.99,2.33,-0.357,0.544
"FKCEICGAKFTQKGNLLRHIKL [46F_47K_49E_50I_52G_53A_54K_55F_67L_, Q9UKT9]",-1.09,-3.1,-3.06,-1.37
"FNCEICGAKFTQKGNLLRHIKL [46F_47N_49E_50I_52G_53A_54K_55F_67L_, Q9UKT9]",2.53,0.377,-1.68,0.453
"FSCEICGAKFTQKGNLLRHIKL [46F_47S_49E_50I_52G_53A_54K_55F_67L_, Q9UKT9]",3.23,1.96,-0.76,1.76
"FFCEICGAKFTQKGNLLRHIKL [46F_47F_49E_50I_52G_53A_54K_55F_67L_, Q9UKT9]",3.78,3.65,1.37,1.7
"FDCEICGAKFTQKGNLLRHIKL [46F_47D_49E_50I_52G_53A_54K_55F_67L_, Q9UKT9]",2.14,0.278,-2.01,1.01
"FECEICGAKFTQKGNLLRHIKL [46F_47E_49E_50I_52G_53A_54K_55F_67L_, Q9UKT9]",0.521,-1.41,-0.834,2.62
"FYCEICGAKFTQKGNLLRHIKL [46F_47Y_49E_50I_52G_53A_54K_55F_67L_, Q9UKT9]",3.9,3.84,1.98,1.59
"FCCEICGAKFTQKGNLLRHIKL [46F_47C_49E_50I_52G_53A_54K_55F_67L_, Q9UKT9]",3.35,2.52,0.0496,2.53
"FACNICGACFTQKGNLLRHIKL [46F_47A_49N_50I_52G_53A_54C_55F_67L_, Q9UKT9]",2.13,1.95,0.735,-0.49
"FKCEICGRRFTQKGNLLRHIKL [46F_47K_49E_50I_52G_53R_54R_55F_67L_, Q9UKT9]",-2.87,-3.55,-3,-1.89
"FDCSVCGHIFTQKGNLLRHIKL [46F_47D_49S_50V_52G_53H_54I_55F_67L_, Q9UKT9]",-1.69,-1.84,-1.76,-1.28
"FMCPICGAWFTQKGNLLRHIKL [46F_47M_49P_50I_52G_53A_54W_55F_67L_, Q9UKT9]",-1.26,-0.611,1.3,-0.221
"FDCPICGAEFTQKGNLLRHIKL [46F_47D_49P_50I_52G_53A_54E_55F_67L_, Q9UKT9]",-0.0781,-0.933,1.14,0.579
"FDCNVCGALFTQKGNLLRHIKL [46F_47D_49N_50V_52G_53A_54L_55F_67L_, Q9UKT9]",-2.45,-2.67,-0.75,-0.856
